For the test, the system named is PPARa:RXRa (NR concentration 270 nM, RXRa partner concentration 90 nM). The test can be described thus: PBM binding z-score (relative to random genomic background probes); higher = stronger binding; sequences stand for … in GC…GCGATTGACAGCGTAGAATGAAGG
The method, boiled down: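 Custom Agilent 4×180K protein-binding microarrays carried double-stranded probes. Their 34-nt variable regions held direct-repeat seeds, single-nucleotide variants, half-site ablations and random human genomic background sequences. Arrays were incubated 1 h with ligand-free nuclear receptor dimers in PBS pH 7.4, 2% milk, 0.02% Triton X-100, 1 mM DTT, 0.2 mg/mL BSA and 0.4 mg/ml salmon testes DNA. Antibodies against each partner (one per run) detected binding, and scanned fluorescence was regression-normalized. Binding z-scores use random background probes as reference.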
CCTGCTAGGTCATGGTTAGCTAATCTACAGTATG showed a PBM binding z-score of 3.76.

Sequence AATACAGGGTCACTAGGCCAGTGTAGGTACGAAT had a PBM binding z-score of 5.69.

Regarding AGAACGAGGTCAATGAGTTGATAGCACGGGTGGC, the PBM binding z-score was 5.6.

For TCTAGCAGGCCAGAGGGTCACTCTAGAGGTACGG, the PBM binding z-score was determined as 2.13.

For the sequence CCTATTAGTTGACTATAAGGGCAACCGAAGCTCG, the PBM binding z-score is 0.121.

As for ATCTCTAGGTAAAGATAGTTCAGTGCATGCAAAT, the PBM binding z-score amounted to 0.697.

As for CCTCGGCGGACAACAGGAGGTCAGAGCTGCCAGA, the PBM binding z-score amounted to 1.68.

Sequence AGAATGAGGGTAAGATCAGGGAAACAGAATACAT yielded a PBM binding z-score of 0.918.

With TCTATTTGTTGAAGGGCAACCGACGAGTCCGTTT, the PBM binding z-score came to 0.93.

As to CGTCCAAGGTCAATACTAGGTCAGTGAAAGCATT, the PBM binding z-score stood at 5.33.

Consider GCTACTGGGGCATCAGCAGGTTACCATAACTTAA, for which the PBM binding z-score is 1.74.

For the sequence CCTCCAAGGTCAGCAGGTCAGTGAAAGCGACGTG, the PBM binding z-score is 4.67.

Regarding CCGACTGGGGCAGAAAGGTTACCATTCCATCCGG, the PBM binding z-score was 1.93.

In the case of CCTACTTGGTCAAGGTCACACACGCTATAGGTAC, the PBM binding z-score came out at 4.33.

CCTGCTAGGTGAATGGTCAGCTAAAGCAGCTCGC displayed a PBM binding z-score of 1.25.

In the case of TCTTGTAGATCAAAAGTTAAGAAAGCCGAAGCCT, the PBM binding z-score is 1.31.

With CCTTACGGGTCACGCCAGGTTATAGCATCGGAGT, the PBM binding z-score worked out at 5.57.

On to GCGACTGGGGCAAAGCAGGTTAACATAAGGTTGG, for which the PBM binding z-score was determined as 1.41.

On to GCGACTGCGGCAAAGCAGGTTACCATAAGGTTGG, for which the PBM binding z-score turned out to be 0.0395.

TAGCCTAGGTCAGATCGGGCCAATATACGCTATA displayed a PBM binding z-score of 1.79.

Sequence AGAACGAGGGCACGTTGAGTTGATAGCAGAGTAG yielded a PBM binding z-score of 2.23.

Regarding ACAAGCAGGCCAAGTTTGGGTCACTCAAACAAAG, the PBM binding z-score amounted to 1.51.

These data come from the supplement of paper PMC6555819.
